Results on 28 compounds are retold here after PubChem BioAssay (NCATS).

Experiment [1] is described as follows: P-glycoprotein substrates identified in KB-8-5-11 adenocarcinoma cell line, qHTS therapeutic library screen (AID 1346987). Also: nearly all actives have a fitted effect of over 65% in size. Also: potency is read from the fitted curve at half-maximal effect. Put shortly: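 KB-8-5-11: colchicine-selected sub-line of KB-3-1 over-expressing P-gp; assay medium lacked colchicine. 72 h drug exposure at 37 degree C, CellTiter-Glo.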
(In general: qHTS replaces the single test concentration by a dilution series.)

Experiment [2] concerns the target Atrial natriuretic peptide receptor 1 (Homo sapiens) (UniProt P16066). Put plainly: Natriuretic polypeptide receptor (hNpr1) antagonism - Pilot screen (AID 1347049; calls by dose curve;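 also: agonist-evoked cGMP luminescence read 20 min after hNppA addition; series mostly up to about 58 µM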). Put shortly:
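HEK293 cells co-expressing hNpr1 and the GloSensor pGS-40F cGMP luciferase sensor were preloaded with 2% GloSensor reagent for 2 h. Compounds were added for 30 min at room temperature, then cells were stimulated with 0.1 nM hNppA for 20 min before luminescence readout.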

The target of experiment [3] is Atrial natriuretic peptide receptor 2 (Homo sapiens) (UniProt P20594). The experiment is described as follows: Natriuretic polypeptide receptor (hNpr2) antagonism - Pilot subtype selectivity assay (AID 1347050; calls by dose curve). In a few lines:
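cGMP-sensor HEK293/hNpr2 cells; 2% GloSensor reagent 2 h RT; compounds 30 min; baseline luminescence read; 1 nM hNppC agonist 20 min RT; final luminescence read by CCD camera. Antagonism = reduced post-agonist signal.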

A short description of experiment [4]: NS1 protein of Zika virus - qHTS assay to identify small molecule inhibitors in human HEK 293 cells (AID 1347053). Also: nearly all actives have a fitted effect of over 55% in size. Also: potency is read from the fitted curve at half-maximal effect. Put shortly:
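Inhibition of NS1 expression was scored in HEK 293 cells given compound 1 h ahead of MR766 virus (MOI = 0.5). Following 24 h at 37 C, two anti-NS1 antibodies generated a TR-FRET signal, scaled between uninfected and infected controls.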

In experiment [5] the target is T1, Tyrosine-protein phosphatase non-receptor type substrate 1 (Homo sapiens) + Leukocyte surface antigen CD47 (Homo sapiens) (UniProt P78324+Q08722). The experiment is described as follows: CD47-SIRPalpha protein protein interaction - LANCE assay qHTS validation (AID 1347057; active = well fitted curve in the direction sought with a large enough effect in the signal ratio, with a control signal flat, not every such curve was filed as active; the % refers to the signal ratio; also: series mostly up to about 38 µM). In a few lines: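 First, His-tagged CD47 and Eu-labelled anti-His antibody met the compound for 30 min; next, site-specifically biotinylated SIRPalpha was added for 30 min; finally streptavidin-APC was added before reading the TR-FRET ratio.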
T1 sequence (P78324 whole entry, looked up): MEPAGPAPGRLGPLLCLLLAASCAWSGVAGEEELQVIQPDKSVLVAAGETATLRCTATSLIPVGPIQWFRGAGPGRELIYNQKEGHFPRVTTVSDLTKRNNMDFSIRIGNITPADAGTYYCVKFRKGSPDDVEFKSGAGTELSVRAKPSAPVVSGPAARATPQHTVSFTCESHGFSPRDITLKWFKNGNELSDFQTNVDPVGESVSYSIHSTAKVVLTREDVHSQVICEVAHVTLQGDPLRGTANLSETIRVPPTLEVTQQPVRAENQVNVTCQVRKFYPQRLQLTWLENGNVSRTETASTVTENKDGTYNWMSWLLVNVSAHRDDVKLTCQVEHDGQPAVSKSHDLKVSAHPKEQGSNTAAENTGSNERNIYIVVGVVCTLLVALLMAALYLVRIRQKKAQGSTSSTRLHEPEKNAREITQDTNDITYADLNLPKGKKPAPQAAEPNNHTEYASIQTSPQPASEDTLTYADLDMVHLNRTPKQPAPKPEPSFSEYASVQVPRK
T1 sequence (Q08722 whole entry, looked up): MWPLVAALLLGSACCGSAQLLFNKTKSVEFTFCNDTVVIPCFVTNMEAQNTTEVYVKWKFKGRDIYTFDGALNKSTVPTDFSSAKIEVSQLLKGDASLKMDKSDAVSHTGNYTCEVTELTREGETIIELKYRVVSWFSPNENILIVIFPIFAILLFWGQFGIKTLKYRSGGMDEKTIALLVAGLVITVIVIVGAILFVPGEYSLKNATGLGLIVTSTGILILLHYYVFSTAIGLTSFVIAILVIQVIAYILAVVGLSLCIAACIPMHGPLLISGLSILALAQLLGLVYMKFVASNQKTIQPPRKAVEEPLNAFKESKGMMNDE

The target of experiment [6] is T1, Tyrosine-protein phosphatase non-receptor type substrate 1 (Homo sapiens) + Leukocyte surface antigen CD47 (Homo sapiens). Put plainly: CD47-SIRPalpha protein protein interaction - HTRF assay qHTS validation (AID 1347058; active = well fitted curve in the direction sought with a large enough effect in the signal ratio, not every such curve was filed as active; the % refers to the signal ratio; also: series mostly up to about 38 µM). Put shortly: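 TR-FRET read (Ch1/Ch2 ratio) of soluble extracellular CD47 and Avi-biotinylated SIRPalpha domains in PBS pH 7.4 with 0.05% IGEPAL; 7-point compound titration. Sequential 30 min room-temperature steps; non-biotinylated SIRPalpha as control inhibitor.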
For orientation: TR-FRET usually uses a lanthanide donor and a delayed reading to cut background.

For experiment [7] the target is unchanged. The experiment is described as follows: CD47-SIRPalpha protein protein interaction - Alpha assay qHTS validation (AID 1347059).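 Also: bead proximity luminescence from CD47 binding SIRPalpha after compound preincubation with SIRPalpha.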 In a few lines: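 Soluble extracellular domains: Avi-tag biotinylated SIRPalpha (25 nM) preincubated 30 min RT with compound, then 6His-CD47 (12.5 nM) 30 min; Ni-NTA acceptor and streptavidin donor beads (10 ug/mL) 30 min, AlphaScreen read. PBS pH 7.4, 0.05% IGEPAL.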

Experiment [8] is described as follows: Natriuretic polypeptide receptor (hNpr1) antagonism - Pilot counterscreen GloSensor control cell line (AID 1347045; calls by dose curve; also: series mostly up to about 38 µM). Put shortly:
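HEK293 cells carrying the GloSensor cGMP sensor (GIP/pGS-40F) were loaded with 2% GloSensor reagent for 2 h, exposed to compounds for 30 min, and then stimulated with 50 uM sodium nitroprusside for 20 min at room temperature.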
A general note: Counterscreens check selectivity or assay interference.

Results filed as inconclusive are left out. Calls of active or inactive are those of the source. Unless noted, calls follow the shape of the dose curve; as a rule, active = well fitted curve in the direction sought with a large enough effect; inconclusive = small, poorly fitted or top-dose-only effect, or another doubt; inactive = no such curve, though single readings can be large; an effect the other way counts as inactive or inconclusive.

Atrial natriuretic peptide receptor 2 (Homo sapiens), sequence (P20594 whole entry, looked up): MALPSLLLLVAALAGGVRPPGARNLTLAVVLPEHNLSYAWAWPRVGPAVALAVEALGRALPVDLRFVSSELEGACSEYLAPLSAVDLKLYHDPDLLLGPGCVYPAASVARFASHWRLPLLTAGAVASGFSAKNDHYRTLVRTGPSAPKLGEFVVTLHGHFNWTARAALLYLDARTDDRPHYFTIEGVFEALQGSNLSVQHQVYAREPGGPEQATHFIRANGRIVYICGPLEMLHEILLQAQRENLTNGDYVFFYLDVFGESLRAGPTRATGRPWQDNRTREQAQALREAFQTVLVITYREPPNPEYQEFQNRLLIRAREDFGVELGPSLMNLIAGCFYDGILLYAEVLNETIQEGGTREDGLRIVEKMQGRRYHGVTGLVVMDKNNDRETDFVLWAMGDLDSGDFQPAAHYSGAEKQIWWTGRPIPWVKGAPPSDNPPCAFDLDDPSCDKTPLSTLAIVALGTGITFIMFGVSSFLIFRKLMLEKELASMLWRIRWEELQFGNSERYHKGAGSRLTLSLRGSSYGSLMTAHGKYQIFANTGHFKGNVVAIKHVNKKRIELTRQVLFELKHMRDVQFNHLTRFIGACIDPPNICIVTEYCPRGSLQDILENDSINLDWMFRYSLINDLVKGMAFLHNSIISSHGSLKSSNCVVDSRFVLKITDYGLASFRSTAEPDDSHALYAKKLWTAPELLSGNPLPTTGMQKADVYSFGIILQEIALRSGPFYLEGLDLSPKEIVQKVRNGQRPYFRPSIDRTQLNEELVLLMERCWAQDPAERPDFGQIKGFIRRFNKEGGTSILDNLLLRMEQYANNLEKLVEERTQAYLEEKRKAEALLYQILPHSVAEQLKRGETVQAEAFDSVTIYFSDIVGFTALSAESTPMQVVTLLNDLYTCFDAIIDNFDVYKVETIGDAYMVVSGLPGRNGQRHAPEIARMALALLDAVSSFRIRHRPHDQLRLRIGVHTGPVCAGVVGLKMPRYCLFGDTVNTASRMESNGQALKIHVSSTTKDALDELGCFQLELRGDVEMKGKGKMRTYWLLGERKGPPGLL
Atrial natriuretic peptide receptor 1 (Homo sapiens), sequence (P16066 whole entry, looked up): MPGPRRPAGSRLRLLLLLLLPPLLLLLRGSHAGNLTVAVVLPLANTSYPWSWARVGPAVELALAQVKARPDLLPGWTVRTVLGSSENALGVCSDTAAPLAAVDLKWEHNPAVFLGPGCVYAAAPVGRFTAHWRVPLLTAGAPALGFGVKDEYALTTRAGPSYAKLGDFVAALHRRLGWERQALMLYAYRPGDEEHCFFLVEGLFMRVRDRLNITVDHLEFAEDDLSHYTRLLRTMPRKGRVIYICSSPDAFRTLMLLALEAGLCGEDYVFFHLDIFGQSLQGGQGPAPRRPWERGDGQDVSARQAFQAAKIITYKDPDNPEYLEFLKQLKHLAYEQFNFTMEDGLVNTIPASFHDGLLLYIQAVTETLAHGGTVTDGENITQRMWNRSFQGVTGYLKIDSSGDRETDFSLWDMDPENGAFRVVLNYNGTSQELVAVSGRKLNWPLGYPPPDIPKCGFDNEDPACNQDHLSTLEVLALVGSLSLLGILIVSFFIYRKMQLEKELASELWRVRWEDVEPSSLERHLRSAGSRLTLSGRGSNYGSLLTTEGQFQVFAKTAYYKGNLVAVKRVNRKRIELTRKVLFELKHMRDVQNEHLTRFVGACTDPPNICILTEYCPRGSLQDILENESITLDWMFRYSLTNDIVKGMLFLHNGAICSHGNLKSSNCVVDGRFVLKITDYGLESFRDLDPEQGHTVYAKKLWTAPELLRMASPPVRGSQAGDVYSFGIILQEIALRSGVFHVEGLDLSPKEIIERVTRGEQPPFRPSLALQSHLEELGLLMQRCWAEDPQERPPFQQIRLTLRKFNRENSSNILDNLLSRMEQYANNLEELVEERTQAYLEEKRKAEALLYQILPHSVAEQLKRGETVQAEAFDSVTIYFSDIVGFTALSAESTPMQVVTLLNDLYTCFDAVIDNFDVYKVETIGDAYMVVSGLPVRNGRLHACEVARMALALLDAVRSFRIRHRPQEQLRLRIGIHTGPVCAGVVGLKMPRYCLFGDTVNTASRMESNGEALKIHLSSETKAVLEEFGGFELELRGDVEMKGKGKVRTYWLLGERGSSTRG

In the case of `S=C(NC1CCCCC1)N1CCC(c2cnc[nH]2)CC1`, the Potency entry in experiment [1], in experiment [2], in experiment [3], in experiment [4] and in experiment [7] was “inactive” throughout. In addition, the outcome in experiment [5] and in experiment [6] was inactive.

Take `O=S(=O)(O)C(F)(F)C(F)(F)C(F)(F)C(F)(F)F`: the Potency entry in experiment [1] and in experiment [4] was “inactive” throughout.

Regarding `CCCCOC(=O)c1ccccc1C(=O)OCc1ccccc1`, the Potency result in experiment [1] and in experiment [4] was “inactive” throughout.

For `CCCCCCCCc1ccc(O)cc1`, the Potency result in experiment [1] and in experiment [4] was “inactive” in each case.

For the compound `C#CCOC(=O)C1=CCCN(C)C1`, the Potency entry in experiment [2], in experiment [3], in experiment [4] and in experiment [7] was “inactive” each time. For the same compound, the outcome in experiment [5] and in experiment [6] was inactive.

Regarding `O=C1CCCN1CC#CCN1CCCC1`, the Potency entry in experiment [8], in experiment [2], in experiment [3], in experiment [4] and in experiment [7] was “inactive” each time. Also, the result in experiment [5] and in experiment [6] was inactive.

As to `O=C(Cc1ccc(Cl)c(Cl)c1)N1CCCCC1CN1CCCC1` (centres undefined), the Potency result in experiment [8], in experiment [2], in experiment [3] and in experiment [7] was “inactive” each time. Further, the result in experiment [5] and in experiment [6] was inactive.

In the case of `CCO/N=C(\CC)C1=C(O)CC(c2c(C)cc(C)cc2C)CC1=O` (centres undefined), the Potency result in experiment [1] and in experiment [4] was “inactive” throughout.

`CCCCC(CC)COC(=O)c1ccccc1C(=O)OCC(CC)CCCC` (centres undefined): the Potency entry in experiment [1] and in experiment [4] was “inactive” each time.

Turning to `CCCN1CCO[C@@H]2c3cc(O)ccc3OC[C@H]21`, the Potency result in experiment [2], in experiment [3], in experiment [4] and in experiment [7] was “inactive” in each case. The outcome in experiment [5] and in experiment [6] was inactive.

Turning to `c1cc2ccc3cccc4ccc(c1)c2c34`, the Potency result in experiment [1] and in experiment [4] was “inactive” in each case.

For the compound `CNCCc1c[nH]c2ccc(O)cc12`, the Potency entry in experiment [8], in experiment [2], in experiment [3], in experiment [4] and in experiment [7] was “inactive” each time. Moreover, the outcome in experiment [5] and in experiment [6] was inactive.

Consider `CO/C=C(/C(=O)OC)c1ccccc1Oc1cc(Oc2ccccc2C#N)ncn1`, for which the results for the Potency in experiment [1] and in experiment [4] were 3.16 µM (active) and 14.1 µM (active), respectively.

As to `COc1nn(CSP(=S)(OC)OC)c(=O)s1`, the Potency entry in experiment [1] and in experiment [4] was “inactive” in each case.

Regarding `O=C(O)[C@@H]1CCN1`, the Potency result in experiment [2], in experiment [3], in experiment [4] and in experiment [7] was “inactive” in each case. In addition, the result in experiment [5] and in experiment [6] was inactive.

On to `Nc1ccc(Cl)cc1`, for which the Potency entry in experiment [1] is “inactive”.

For `CC(=O)NCCc1c[nH]c2ccccc12`, the Potency entry in experiment [1], in experiment [2], in experiment [3], in experiment [4] and in experiment [7] was “inactive” each time. Moreover, the outcome in experiment [5] and in experiment [6] was inactive.

On to `O=S(=O)(O)C(F)(F)C(F)(F)C(F)(F)C(F)(F)C(F)(F)C(F)(F)C(F)(F)C(F)(F)F`, for which the Potency entry in experiment [1] and in experiment [4] was “inactive” in each case.

As for `C[C@@H](N)Cc1cnc[nH]1`, the Potency entry in experiment [2], in experiment [3], in experiment [4] and in experiment [7] was “inactive” in each case. Moreover, the outcome in experiment [5] and in experiment [6] was inactive.

`ClC1=C(Cl)[C@]2(Cl)[C@@H]3[C@@H]4C[C@@H]([C@H]5O[C@@H]45)[C@@H]3[C@@]1(Cl)C2(Cl)Cl`: in experiment [1], the Potency entry is “inactive”.

Turning to `O=C(O)COc1nc(Cl)c(Cl)cc1Cl`, the Potency result in experiment [1] and in experiment [4] was “inactive” throughout.

Consider `CCC1(CCC(C)C)C(=O)NC(=O)NC1=O`, for which the Potency entry in experiment [1] and in experiment [4] was “inactive” in each case.

As for `COCCOCCO`, the Potency entry in experiment [1] and in experiment [4] was “inactive” throughout.

For the compound `CS(=O)(=O)c1ccc(C(=O)C2C(=O)CCCC2=O)c([N+](=O)[O-])c1`, the Potency entry in experiment [1] and in experiment [4] was “inactive” throughout.

On to `Nc1ccc(Sc2ccc(N)cc2)cc1`, for which the Potency result in experiment [1] and in experiment [4] was “inactive” throughout.

`O=C(NCC1CCOCC1)c1cnc(Nc2ccc(Cl)cc2Cl)nc1C(F)(F)F`: the Potency entry in experiment [1] and in experiment [4] was “inactive” in each case.

As for `COc1ccc2c(c1)CN(C)CC2c1ccc(Cl)c(Cl)c1` (centres undefined), the Potency result in experiment [1] and in experiment [4] was “inactive” each time.

With `CC(C)(C)NC[C@H](O)c1ccc(O)cc1Cl`, the Potency entry in experiment [1] and in experiment [4] was “inactive” each time.
